About 83,000 compounds went through this panel and 20% of them were active in at least one assay; those are over-represented in the sample as a whole.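 Note: values are percent growth. 100 is the growth of untreated cells, values between 100 and 0 indicate rising inhibition; between -100 and 0 indicates cell death.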 Unmarked numbers belong to inactive results. The source made the active and inactive calls.

This test relates to BT-549 breast. Description: NCI-60 one-dose screen, 48 h (100 = growth as untreated, 0 = no growth, -100 = all killed). Conditions: 10 µM. On the procedure:
Growth inhibition of the BT-549 human tumor cell line is measured as a screen for anti-cancer activity. Cells are grown in 96 well plates and exposed to the test compound for 48 hours. Compounds are tested at a single concentration, which is 10^-5 M for most compounds. The reported endpoint is percent growth (GI% or GIPRCNT), where numbers from 0 - 100% represent growth inhibition, and numbers from -100% - 0 represent cell death. For example, a value of 40 represents 60% growth inhibition. A value of 0 means no net growth occurred over the course of the experiment. A value of -40 indicates 40% of cells at the beginning of the experiment died by the end of the experiment. A value of -100 means all cells are dead at the end of the experiment.
NCI-60 Human Tumor Cell Lines Screen was performed using the standard one-dose NCI protocol, which is described in more detail at https://dtp.cancer.gov/discovery_development/nci-60/default.htm.
Compounds with GIPRCNT values below 10 were considered active. Activity score was based on GIPRCNT using the following formula: […]
Score is 0 for GIPRCNT values of 100 or above, 50 for GIPRCNT values of 0, and 100 for GIPRCNT values of -100.
On to `Cn1cc(-c2nc(N)nnc2-c2c[nH]c3ccccc23)c2cc(Br)cnc21`, for which the growth was -29.6% (active).

With `Cc1ccc2c(c1)C(=O)/C(=C/c1c[nH]c3ccccc13)S2`, the growth was 33.8%.

For the compound `Cn1cc(-c2cc3nc(-c4c[nH]c5ccccc45)cc(N)n3n2)c2cc(Cl)ccc21`, the growth was -90.4% (active).

Regarding `COc1ccc(-n2c(SCC(=O)NNS(=O)(=O)c3ccccc3)nc3ccc(Cl)cc3c2=O)cc1`, the growth is 105%.

In the case of `CC1(C)CC(=O)C2=C(C1)N(Cc1ccc(C(=O)O)cc1)C1=C(C(=O)CC(C)(C)C1)C2c1ccc(Cl)cc1`, the growth was 93.5%.

On to `COC(=O)CNC(=O)COc1c(OC)c(OC)cc2oc(-c3cccc(C(=O)Nc4ccc(Cl)cc4)c3)cc(=O)c12`, for which the growth was 1.95% (active).

For `O=C(CN1CCN(c2ncnc3c2cnn3-c2ccccc2)CC1)Nc1ccc(Br)cc1`, the growth is 50%.

As for `O=C(c1ccc(Cl)cc1)C(c1c[nH]c2ccccc12)c1c[nH]c2ccccc12`, the growth was -38.2% (active).

Take `CCOC(=O)c1ccc(NC(=O)CSC(CC(=O)c2sc(Nc3ccccn3)nc2C)c2ccccc2F)cc1` (stereo not given): the growth is -9.95% (active).

Turning to `Fc1ccc(-c2csc(Nc3cccc(Nc4nc(-c5ccc(F)cc5)cs4)c3)n2)cc1`, the growth is 64%.

On to `Cc1ccc(S(=O)(=O)N2CCN(S(=O)(=O)c3oc(-c4ccccc4)nc3C#N)CC2)cc1`, for which the growth is 76.1%.

For the compound `COc1cc2oc(-c3cccc(C(=O)Nc4ccc(Cl)cc4)c3)cc(=O)c2c(OCCNC(=O)[C@@H](N)CO)c1OC`, the growth was 58.9%.

On to `O=C(CSc1nc2ccccc2c(=O)n1-c1ccc(Cl)cc1)Nc1ccc(-c2nc3ccc([N+](=O)[O-])cc3[nH]2)cc1`, for which the growth was -2.07% (active).

For the compound `Cn1cc(-c2nnc(N)nc2-c2c[nH]c3ccc(F)cc23)c2cc(Br)cnc21`, the growth is 51.1%.

For the compound `COc1cccc(C(=O)CSc2nc(-c3ccc(OCc4ccccc4)c(OC)c3)c(C#N)c(=O)[nH]2)c1`, the growth was 102%.

`O=C1NC2C=CC=CC2/C1=C1/SC(=S)N(C2CC(=O)N(c3ccc(Br)cc3)C2=O)C1=O` (stereo not given): the growth is 101%.

For `Cn1cc(-c2nnc(N)nc2-c2c[nH]c3ccccc23)c2cc(Br)cnc21`, the growth was 17%.

Regarding `COc1ccc(NCc2cn(-c3ccc(C(=O)O)cc3)nc2-c2ccc(F)cc2)cc1C(F)(F)F`, the growth is 33.2%.

With `CC1[C@H]2[C@H](C[C@H]3[C@@H]4CC=C5c6sc(Nc7cccc(Cl)n7)nc6CC[C@]5(C)[C@H]4CC[C@@]32C)O[C@]12CC[C@@H](C)CO2` (stereo not given in full), the growth was 83.5%.

As to `C#C[C@]1(O)CC[C@H]2[C@@H]3CC=C4c5sc(Nc6ccc(N(C)C)cc6)nc5CC[C@]4(C)[C@H]3CC[C@@]21C`, the growth was -58.8% (active).

`COc1ccc(Cc2nn(CC(=O)N/N=C/c3ccc([N+](=O)[O-])cc3)c(=O)c3c(C)noc23)cc1`: the growth was 87.4%.

`C#C[C@]1(O)CC[C@H]2[C@@H]3CC=C4c5sc(Nc6ccc(C(F)(F)F)cn6)nc5CC[C@]4(C)[C@H]3CC[C@@]21C`: the growth is -50% (active).

On to `COc1cc(-c2nc3ccc(C)cc3[nH]2)ccc1OCc1nnc(-c2ccccc2Br)o1`, for which the growth was 55.7%.

For the compound `Cc1ccc(COc2ccc(NC(=O)Nc3ccc(Cl)c(C(F)(F)F)c3)cc2)cc1`, the growth was 74.4%.

Regarding `COc1cccc(O)c1/C=C1\SCc2cc3c(OC)cccc3[o+]c21`, the growth was 111%.

In the case of `O=C(c1ccccc1)c1ccc2nc(-c3ccccc3Br)[nH]c2c1`, the growth was -76.4% (active).

For `COc1ccc(Cc2nn(CC(=O)N/N=C/c3ccc(Br)cc3)c(=O)c3c(C)noc23)cc1`, the growth is 50%.

On to `O=C(Nc1ccc(OCc2ccc(Cl)cc2)cc1)Nc1ccc(Cl)c(C(F)(F)F)c1`, for which the growth was -17% (active).

Regarding `COc1ccc(C(=O)COc2ccc(NC(=O)Nc3ccc(Cl)c(C(F)(F)F)c3)cc2)cc1`, the growth is 38%.

Turning to `CC1(C)CC[C@]2(C(=O)O)CC[C@]3(C)C(=CCC4[C@@]5(C)C[C@@H](O)[C@@H]6OC(c7cccc(F)c7)OC[C@@]6(C)C5CC[C@]43C)C2C1` (stereo not given in full), the growth was 39%.

For `COc1ccc(Cn2cc(C#N)c(N)c2C(C)=O)c(OC)c1`, the growth is 107%.

On to `O=C(Nc1ccc(Oc2ncnc3scc(Nc4n[nH]c(=S)s4)c23)cc1)C1(C(=O)Nc2cccc(C(F)(F)F)c2)CC1`, for which the growth is 96.1%.

Consider `COc1ccc(OC)c(-n2cc(C#N)c(N)c2C(=O)c2ccc(Cl)cc2Cl)c1`, for which the growth was 48.3%.

Consider `COc1ccc(C(=O)COc2ccc(NC(=O)Nc3ccccc3)cc2)cc1`, for which the growth was 76.2%.

In the case of `Cc1cc(N=C2NC(=O)/C(=C/c3cc(C(C)(C)C)c(O)c(C(C)(C)C)c3)S2)n[nH]1`, the growth was -1.78% (active).

With `C#C[C@]1(O)CC[C@H]2[C@@H]3CC=C4c5sc(Nc6cc(C)cc(C)n6)nc5CC[C@]4(C)[C@H]3CC[C@@]21C`, the growth is -50.4% (active).

`COc1ccc(C2c3sc4ccc(C)cc4c3Oc3nc(N)nc(N)c32)cc1` (stereo not given): the growth is 84.5%.

For the compound `C#CCOc1cc(N(CC)CC)ccc1C(C(=O)NC(C)(C)C)N(C(=O)C1CCc2cc(F)ccc2O1)c1ccc(F)cc1F` (stereo not given), the growth was 31.1%.

Turning to `CCOC(=O)C1=C(N)N(c2ccc(C)cc2)C2=C(C(=O)CC(C)(C)C2)C1c1ccccc1Br` (stereo not given), the growth is 93.9%.

In the case of `O=C(CC(=O)Nc1ccc(Oc2ncnc3scc(Nc4n[nH]c(=S)s4)c23)cc1)Nc1ccc(Cl)cc1`, the growth was 80.2%.

These data come from PubChem BioAssay (NCI).
